# From publication PMC7862700, “An all-to-all approach to the identification of sequence-specific readers for epigenetic DNA modifications on cytosine”
# Experiments:
# Assay in all cases: DAPPL (digital affinity profiling via proximity ligation, sequencing); 10 mM Tris-HCl pH 7.5, 50 mM NaCl, 1 mM DTT, 4% glycerol, room temperature, 30 min; GST-TFs on glutathione beads, 16-mer random dsDNA library, 0.1% formaldehyde crosslink after washing; high values mean tight binding
# FLI1 = target: T1, FLI1 (Homo sapiens, UniProt Q01543 1-452); conditions: protein: recombinant; tags: N-terminal GST; dsDNA, one strand shown
# T1 sequence: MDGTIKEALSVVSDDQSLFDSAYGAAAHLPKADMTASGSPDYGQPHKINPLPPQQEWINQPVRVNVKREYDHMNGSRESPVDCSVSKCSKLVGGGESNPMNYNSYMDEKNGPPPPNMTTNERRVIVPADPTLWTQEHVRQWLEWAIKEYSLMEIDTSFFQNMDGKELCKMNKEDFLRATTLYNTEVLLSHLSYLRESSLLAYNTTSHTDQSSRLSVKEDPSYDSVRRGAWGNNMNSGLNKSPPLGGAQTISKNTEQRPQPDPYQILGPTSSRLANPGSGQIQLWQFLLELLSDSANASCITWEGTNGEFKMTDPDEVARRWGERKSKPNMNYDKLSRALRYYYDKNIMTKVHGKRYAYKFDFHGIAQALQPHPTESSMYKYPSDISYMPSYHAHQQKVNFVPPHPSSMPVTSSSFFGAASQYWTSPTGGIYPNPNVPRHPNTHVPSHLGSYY
# In short: (§1)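 Human transcription factors were made in yeast as GST fusions, captured on glutathione beads and barcoded with DNA. With a tag-only sample included, the pool was incubated with 200 nmole of a random double-stranded 16-mer DNA library in Tris/NaCl/DTT/glycerol buffer at room temperature for 30 min, then crosslinked with 0.1% formaldehyde after washing, ligated by proximity, amplified and sequenced. For binding signal, each hexamer's read frequency for a factor is divided by its frequency for the tag-only sample.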
# ELK1 = target: T2, ELK1 (Homo sapiens, UniProt P19419 1-428); conditions: protein: recombinant; tags: N-terminal GST; dsDNA, one strand shown
# T2 sequence: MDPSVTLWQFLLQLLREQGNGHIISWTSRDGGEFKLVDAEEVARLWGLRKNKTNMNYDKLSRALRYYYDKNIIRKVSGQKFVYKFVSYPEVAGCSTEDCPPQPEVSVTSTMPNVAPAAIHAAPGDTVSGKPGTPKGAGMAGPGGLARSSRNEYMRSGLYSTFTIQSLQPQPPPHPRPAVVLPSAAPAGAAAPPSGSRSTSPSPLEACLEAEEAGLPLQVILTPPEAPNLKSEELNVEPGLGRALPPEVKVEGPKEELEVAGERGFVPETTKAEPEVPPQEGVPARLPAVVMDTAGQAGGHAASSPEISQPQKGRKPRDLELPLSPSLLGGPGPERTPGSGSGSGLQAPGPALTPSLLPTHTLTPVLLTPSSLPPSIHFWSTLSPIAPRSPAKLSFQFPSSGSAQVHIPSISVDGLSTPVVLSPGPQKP
# In short: as §1
# GABPA = target: T3, GABPA (Homo sapiens, UniProt Q06546 1-454); conditions: protein: recombinant; tags: N-terminal GST; dsDNA, one strand shown
# T3 sequence: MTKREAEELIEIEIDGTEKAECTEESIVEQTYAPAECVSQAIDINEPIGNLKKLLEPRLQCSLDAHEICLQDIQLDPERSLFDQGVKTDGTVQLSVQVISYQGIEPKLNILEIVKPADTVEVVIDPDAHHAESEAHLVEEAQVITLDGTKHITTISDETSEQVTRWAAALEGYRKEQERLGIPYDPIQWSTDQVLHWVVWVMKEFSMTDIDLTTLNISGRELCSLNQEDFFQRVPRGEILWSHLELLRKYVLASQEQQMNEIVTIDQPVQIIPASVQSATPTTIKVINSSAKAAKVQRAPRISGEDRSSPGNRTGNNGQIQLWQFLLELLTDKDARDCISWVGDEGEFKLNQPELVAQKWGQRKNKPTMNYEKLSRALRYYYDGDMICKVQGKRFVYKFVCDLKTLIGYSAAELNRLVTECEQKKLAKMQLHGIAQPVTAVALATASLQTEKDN
# In short: as §1
# ERG = target: T4, ERG (Homo sapiens, UniProt P11308 1-479); conditions: protein: recombinant; tags: N-terminal GST; dsDNA, one strand shown
# T4 sequence: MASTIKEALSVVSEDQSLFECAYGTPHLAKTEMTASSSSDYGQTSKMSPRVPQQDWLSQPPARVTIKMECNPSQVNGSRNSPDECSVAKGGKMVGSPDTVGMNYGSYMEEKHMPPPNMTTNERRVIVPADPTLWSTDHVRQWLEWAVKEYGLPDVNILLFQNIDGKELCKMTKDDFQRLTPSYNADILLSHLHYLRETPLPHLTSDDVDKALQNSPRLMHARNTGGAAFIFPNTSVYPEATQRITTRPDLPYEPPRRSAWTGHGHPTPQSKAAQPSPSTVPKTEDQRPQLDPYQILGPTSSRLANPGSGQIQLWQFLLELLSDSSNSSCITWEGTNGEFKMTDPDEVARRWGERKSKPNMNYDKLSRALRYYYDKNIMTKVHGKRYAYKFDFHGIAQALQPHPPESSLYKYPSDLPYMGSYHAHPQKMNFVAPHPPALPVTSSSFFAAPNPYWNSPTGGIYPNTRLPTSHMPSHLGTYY
# In short: as §1
# ELF1 = ELF1 (Homo sapiens, UniProt P32519 1-619); conditions: protein: recombinant; tags: N-terminal GST; dsDNA, one strand shown
# ELF1, sequence (P32519 whole entry): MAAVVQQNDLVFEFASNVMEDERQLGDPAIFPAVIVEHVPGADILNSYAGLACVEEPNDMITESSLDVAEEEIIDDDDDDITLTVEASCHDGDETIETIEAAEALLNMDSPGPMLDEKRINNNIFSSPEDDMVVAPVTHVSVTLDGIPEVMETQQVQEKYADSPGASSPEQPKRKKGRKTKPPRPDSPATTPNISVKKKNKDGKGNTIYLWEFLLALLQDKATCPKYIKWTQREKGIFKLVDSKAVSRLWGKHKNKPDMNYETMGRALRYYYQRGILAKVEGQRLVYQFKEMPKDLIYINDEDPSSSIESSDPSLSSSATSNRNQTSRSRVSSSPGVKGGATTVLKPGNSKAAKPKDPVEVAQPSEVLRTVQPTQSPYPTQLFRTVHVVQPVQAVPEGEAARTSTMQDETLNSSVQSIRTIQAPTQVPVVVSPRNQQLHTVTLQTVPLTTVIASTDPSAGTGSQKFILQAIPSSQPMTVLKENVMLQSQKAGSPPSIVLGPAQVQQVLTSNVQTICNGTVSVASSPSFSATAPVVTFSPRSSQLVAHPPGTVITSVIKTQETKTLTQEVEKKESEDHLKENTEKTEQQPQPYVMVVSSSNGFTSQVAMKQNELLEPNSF
# In short: as §1
# EHF = target: T5, EHF (Homo sapiens, UniProt Q9NZC4 1-300); conditions: protein: recombinant; tags: N-terminal GST; dsDNA, one strand shown
# T5 sequence: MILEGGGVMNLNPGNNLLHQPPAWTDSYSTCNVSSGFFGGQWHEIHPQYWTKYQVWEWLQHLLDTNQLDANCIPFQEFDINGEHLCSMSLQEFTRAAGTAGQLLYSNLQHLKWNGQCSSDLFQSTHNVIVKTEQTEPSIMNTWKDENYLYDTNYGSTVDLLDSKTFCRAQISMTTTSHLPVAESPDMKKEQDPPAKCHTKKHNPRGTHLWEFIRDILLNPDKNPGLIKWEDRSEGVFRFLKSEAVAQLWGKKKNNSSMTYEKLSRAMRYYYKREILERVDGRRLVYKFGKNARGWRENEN
# In short: as §1
# SPI1 = SPI1 (Homo sapiens, UniProt P17947 1-270); conditions: protein: recombinant; tags: N-terminal GST; dsDNA, one strand shown
# In short: as §1
# SPIB = SPIB (Homo sapiens, UniProt Q01892 1-262); conditions: protein: recombinant; tags: N-terminal GST; dsDNA, one strand shown
# SPIB, sequence (Q01892 whole entry): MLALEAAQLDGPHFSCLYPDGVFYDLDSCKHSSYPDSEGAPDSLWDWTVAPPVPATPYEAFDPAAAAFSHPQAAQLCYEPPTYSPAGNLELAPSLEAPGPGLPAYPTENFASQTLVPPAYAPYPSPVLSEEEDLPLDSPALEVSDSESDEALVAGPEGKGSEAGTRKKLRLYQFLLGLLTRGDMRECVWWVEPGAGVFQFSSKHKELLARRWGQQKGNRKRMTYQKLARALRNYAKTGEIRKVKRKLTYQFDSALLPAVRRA
# In short: as §1
# ELK3 = target: T6, ELK3 (Homo sapiens, UniProt P41970 1-407); conditions: protein: recombinant; tags: N-terminal GST; dsDNA, one strand shown
# T6 sequence: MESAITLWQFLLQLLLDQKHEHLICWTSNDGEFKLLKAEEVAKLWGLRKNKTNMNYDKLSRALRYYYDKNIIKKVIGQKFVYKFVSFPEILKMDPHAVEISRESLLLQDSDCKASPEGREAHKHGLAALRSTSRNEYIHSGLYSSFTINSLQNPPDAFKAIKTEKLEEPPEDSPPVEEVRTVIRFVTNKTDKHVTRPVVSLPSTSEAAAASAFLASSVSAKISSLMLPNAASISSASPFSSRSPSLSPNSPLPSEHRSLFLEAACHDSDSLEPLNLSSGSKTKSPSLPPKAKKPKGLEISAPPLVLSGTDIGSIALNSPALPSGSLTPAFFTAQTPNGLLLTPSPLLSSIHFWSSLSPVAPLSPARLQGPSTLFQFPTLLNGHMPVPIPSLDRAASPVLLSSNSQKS
# In short: as §1
# FEV = target: T7, FEV (Homo sapiens, UniProt Q99581 1-238); conditions: protein: recombinant; tags: N-terminal GST; dsDNA, one strand shown
# T7 sequence: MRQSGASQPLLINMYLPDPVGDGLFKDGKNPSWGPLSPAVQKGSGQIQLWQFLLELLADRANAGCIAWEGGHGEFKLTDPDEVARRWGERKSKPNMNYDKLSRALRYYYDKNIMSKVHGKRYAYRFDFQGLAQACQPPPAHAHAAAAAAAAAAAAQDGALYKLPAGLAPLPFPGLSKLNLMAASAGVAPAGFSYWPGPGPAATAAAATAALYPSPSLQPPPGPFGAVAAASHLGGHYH
# In short: as §1
# ETV5 = ETV5 (Homo sapiens, UniProt P41161 1-510); conditions: protein: recombinant; tags: N-terminal GST; dsDNA, one strand shown
# ETV5, sequence (P41161 whole entry): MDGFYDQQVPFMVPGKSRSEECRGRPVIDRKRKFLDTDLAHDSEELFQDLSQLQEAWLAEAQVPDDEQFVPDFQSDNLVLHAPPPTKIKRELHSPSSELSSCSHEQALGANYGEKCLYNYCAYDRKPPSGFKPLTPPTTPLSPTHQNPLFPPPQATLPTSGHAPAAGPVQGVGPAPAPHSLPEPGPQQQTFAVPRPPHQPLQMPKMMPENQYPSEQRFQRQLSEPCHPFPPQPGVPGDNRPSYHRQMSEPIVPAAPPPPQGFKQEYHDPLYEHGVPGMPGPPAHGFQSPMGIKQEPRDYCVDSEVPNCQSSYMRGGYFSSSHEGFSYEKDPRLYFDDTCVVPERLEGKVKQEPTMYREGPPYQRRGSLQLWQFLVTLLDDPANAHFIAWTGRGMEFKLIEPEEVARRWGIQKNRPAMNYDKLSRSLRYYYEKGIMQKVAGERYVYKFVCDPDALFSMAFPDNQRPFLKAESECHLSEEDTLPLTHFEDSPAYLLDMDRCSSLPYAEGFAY
# In short: as §1
# HSF1 = HSF1 (Homo sapiens, UniProt Q00613 1-529); conditions: protein: recombinant; tags: N-terminal GST; chain copies: 3; dsDNA, one strand shown
# HSF1, sequence (Q00613 whole entry): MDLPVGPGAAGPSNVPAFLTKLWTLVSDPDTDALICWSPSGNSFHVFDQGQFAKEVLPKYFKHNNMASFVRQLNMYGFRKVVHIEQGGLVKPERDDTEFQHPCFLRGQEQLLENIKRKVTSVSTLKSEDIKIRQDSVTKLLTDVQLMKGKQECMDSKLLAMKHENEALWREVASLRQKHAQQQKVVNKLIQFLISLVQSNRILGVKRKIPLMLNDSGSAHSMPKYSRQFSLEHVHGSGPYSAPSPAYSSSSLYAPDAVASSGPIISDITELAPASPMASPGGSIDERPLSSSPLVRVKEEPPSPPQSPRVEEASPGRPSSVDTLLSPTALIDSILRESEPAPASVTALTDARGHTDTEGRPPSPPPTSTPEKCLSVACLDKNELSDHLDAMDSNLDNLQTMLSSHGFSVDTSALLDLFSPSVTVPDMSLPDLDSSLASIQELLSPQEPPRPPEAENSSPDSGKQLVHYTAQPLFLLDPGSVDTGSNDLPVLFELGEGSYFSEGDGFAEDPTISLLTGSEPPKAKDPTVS
# In short: as §1
# SPIC = target: T8, SPIC (Homo sapiens, UniProt Q8N5J4 1-248); conditions: protein: recombinant; tags: N-terminal GST; dsDNA, one strand shown
# T8 sequence: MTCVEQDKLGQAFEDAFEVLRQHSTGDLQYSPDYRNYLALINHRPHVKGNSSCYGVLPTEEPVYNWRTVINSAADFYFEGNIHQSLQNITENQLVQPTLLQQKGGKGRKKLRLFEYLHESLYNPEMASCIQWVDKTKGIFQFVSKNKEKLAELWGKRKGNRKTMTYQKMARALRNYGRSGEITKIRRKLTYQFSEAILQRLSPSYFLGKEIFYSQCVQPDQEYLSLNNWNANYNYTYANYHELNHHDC
# In short: as §1
# ELF4 = ELF4 (Homo sapiens, UniProt Q99607 1-663); conditions: protein: recombinant; tags: N-terminal GST; dsDNA, one strand shown
# ELF4, sequence (Q99607 whole entry): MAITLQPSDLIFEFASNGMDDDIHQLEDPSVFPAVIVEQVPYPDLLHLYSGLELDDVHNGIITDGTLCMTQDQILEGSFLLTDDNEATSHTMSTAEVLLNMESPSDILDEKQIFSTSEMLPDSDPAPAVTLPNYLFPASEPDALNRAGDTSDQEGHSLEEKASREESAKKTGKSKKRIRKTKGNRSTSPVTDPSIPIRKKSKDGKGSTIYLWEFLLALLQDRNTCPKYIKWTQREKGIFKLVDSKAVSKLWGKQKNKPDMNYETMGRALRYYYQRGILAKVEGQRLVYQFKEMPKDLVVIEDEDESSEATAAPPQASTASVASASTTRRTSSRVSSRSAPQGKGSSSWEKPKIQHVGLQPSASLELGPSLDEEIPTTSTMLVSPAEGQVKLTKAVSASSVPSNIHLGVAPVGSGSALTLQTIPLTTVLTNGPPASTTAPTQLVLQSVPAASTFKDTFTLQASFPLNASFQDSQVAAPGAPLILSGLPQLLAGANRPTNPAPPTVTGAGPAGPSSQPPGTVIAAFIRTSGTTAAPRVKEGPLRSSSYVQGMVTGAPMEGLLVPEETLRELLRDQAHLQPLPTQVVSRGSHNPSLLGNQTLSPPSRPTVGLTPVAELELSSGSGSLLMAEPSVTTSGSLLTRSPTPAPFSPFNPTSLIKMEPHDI
# In short: as §1
# ELK4 = target: T9, ELK4 (Homo sapiens, UniProt P28324-2 1-405); conditions: protein: recombinant; tags: N-terminal GST; dsDNA, one strand shown
# T9 sequence: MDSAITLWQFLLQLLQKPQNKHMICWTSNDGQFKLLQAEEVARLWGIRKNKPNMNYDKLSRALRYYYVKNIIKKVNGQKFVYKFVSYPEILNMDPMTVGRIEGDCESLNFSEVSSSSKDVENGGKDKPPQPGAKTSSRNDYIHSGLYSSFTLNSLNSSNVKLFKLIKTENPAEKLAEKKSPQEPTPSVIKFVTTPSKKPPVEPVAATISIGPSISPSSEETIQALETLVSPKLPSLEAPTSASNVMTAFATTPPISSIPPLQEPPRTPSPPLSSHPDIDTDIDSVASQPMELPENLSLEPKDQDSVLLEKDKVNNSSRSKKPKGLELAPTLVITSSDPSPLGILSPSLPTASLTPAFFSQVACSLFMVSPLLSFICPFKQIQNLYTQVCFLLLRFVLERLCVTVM
# In short: as §1
# ETV2 = target: T10, ETV2 (Homo sapiens, UniProt O00321 1-342); conditions: protein: recombinant; tags: N-terminal GST; dsDNA, one strand shown
# T10 sequence: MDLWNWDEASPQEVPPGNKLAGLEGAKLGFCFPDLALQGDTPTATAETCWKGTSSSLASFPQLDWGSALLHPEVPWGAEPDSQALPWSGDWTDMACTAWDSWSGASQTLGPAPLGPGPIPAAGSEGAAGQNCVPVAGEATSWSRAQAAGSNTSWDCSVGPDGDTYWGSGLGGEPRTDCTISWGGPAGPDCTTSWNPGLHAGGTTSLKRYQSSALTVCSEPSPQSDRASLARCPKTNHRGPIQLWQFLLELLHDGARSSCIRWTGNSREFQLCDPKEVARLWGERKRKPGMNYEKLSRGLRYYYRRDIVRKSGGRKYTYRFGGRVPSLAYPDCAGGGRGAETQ
# In short: as §1
# ELF3 = target: T11, ELF3 (Homo sapiens, UniProt P78545 1-371); conditions: protein: recombinant; tags: N-terminal GST; dsDNA, one strand shown
# T11 sequence: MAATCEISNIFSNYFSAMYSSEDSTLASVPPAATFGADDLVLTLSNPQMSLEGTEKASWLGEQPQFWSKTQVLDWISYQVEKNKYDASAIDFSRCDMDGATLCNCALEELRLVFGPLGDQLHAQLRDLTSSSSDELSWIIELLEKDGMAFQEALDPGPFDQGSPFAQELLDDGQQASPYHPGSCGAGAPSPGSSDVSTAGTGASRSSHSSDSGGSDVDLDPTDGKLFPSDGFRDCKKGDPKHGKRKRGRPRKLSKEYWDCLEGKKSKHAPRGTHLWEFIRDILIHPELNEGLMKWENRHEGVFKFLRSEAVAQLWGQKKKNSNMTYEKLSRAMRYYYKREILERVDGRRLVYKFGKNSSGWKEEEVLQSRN
# In short: as §1
# CRX = CRX (Homo sapiens, UniProt O43186 1-299); conditions: protein: recombinant; tags: N-terminal GST; dsDNA, one strand shown
# CRX, sequence (O43186 whole entry): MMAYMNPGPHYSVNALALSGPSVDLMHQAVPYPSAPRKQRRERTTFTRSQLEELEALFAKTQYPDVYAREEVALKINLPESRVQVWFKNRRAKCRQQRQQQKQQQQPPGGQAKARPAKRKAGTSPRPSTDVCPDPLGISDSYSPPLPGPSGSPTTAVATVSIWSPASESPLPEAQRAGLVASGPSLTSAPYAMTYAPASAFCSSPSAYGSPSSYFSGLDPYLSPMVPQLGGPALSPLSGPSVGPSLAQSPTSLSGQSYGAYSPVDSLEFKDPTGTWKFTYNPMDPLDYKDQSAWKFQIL
# In short: as §1
# ETV1 = ETV1 (Homo sapiens, UniProt P50549 1-477); conditions: protein: recombinant; tags: N-terminal GST; dsDNA, one strand shown
# ETV1, sequence (P50549 whole entry): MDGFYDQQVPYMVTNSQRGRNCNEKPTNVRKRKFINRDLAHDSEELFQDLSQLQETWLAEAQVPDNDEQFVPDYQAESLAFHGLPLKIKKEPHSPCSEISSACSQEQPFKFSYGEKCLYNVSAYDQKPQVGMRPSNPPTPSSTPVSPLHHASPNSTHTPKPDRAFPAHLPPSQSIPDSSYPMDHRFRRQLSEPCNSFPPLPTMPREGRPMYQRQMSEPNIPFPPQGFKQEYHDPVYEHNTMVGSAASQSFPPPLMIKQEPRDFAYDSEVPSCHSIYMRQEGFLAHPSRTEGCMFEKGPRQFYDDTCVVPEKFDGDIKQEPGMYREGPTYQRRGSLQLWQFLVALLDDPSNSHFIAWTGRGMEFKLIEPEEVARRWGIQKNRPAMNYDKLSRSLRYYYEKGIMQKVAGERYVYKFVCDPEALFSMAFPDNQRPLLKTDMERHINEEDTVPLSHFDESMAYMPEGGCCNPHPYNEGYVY
# In short: as §1
sequence,measurement,setting,value
CGCTCT,binding signal,FLI1,"1.39 fold enrichment (6-mer frequency, TF over GST control)"
same,binding signal,ELK1,"1.25 fold enrichment (6-mer frequency, TF over GST control)"
same,binding signal,GABPA,"1.34 fold enrichment (6-mer frequency, TF over GST control)"
same,binding signal,ERG,"1.21 fold enrichment (6-mer frequency, TF over GST control)"
same,binding signal,ELF1,"1.3 fold enrichment (6-mer frequency, TF over GST control)"
same,binding signal,EHF,"1.21 fold enrichment (6-mer frequency, TF over GST control)"
same,binding signal,SPI1,"1.21 fold enrichment (6-mer frequency, TF over GST control)"
same,binding signal,SPIB,"1.16 fold enrichment (6-mer frequency, TF over GST control)"
same,binding signal,ELK3,"1.18 fold enrichment (6-mer frequency, TF over GST control)"
same,binding signal,FEV,"1.27 fold enrichment (6-mer frequency, TF over GST control)"
same,binding signal,ETV5,"1.34 fold enrichment (6-mer frequency, TF over GST control)"
same,binding signal,HSF1,"1.17 fold enrichment (6-mer frequency, TF over GST control)"
same,binding signal,SPIC,"1.31 fold enrichment (6-mer frequency, TF over GST control)"
same,binding signal,ELF4,"1.39 fold enrichment (6-mer frequency, TF over GST control)"
same,binding signal,ELK4,"1.07 fold enrichment (6-mer frequency, TF over GST control)"
same,binding signal,ETV2,"1.12 fold enrichment (6-mer frequency, TF over GST control)"
same,binding signal,ELF3,"1.24 fold enrichment (6-mer frequency, TF over GST control)"
same,binding signal,CRX,"1.05 fold enrichment (6-mer frequency, TF over GST control)"
same,binding signal,ETV1,"1.25 fold enrichment (6-mer frequency, TF over GST control)"
